Experimental data: PubChem BioAssay AID1878 (Sanford-Burnham Center for Chemical Genomics, 2009)
Among all 1,000 compounds or so, about 200 (20%) were called active. Cut-off read from the data, not from the text of the source: active = inhibition above about 55%; inactive = the rest. The list is a sample of the results. Potency and affinity values are given separately.

These compounds were tested against Dual specificity protein phosphatase 3 (Homo sapiens) (UniProt P51452) (assay: VHR1 phosphatase inhibitors, biochemical (AID 1878)). Conditions: recombinant VHR phosphatase, fluorogenic substrate; at 13.3 µM; hits give high values.
Sequence of Dual specificity protein phosphatase 3 (Homo sapiens) (P51452 whole entry, looked up): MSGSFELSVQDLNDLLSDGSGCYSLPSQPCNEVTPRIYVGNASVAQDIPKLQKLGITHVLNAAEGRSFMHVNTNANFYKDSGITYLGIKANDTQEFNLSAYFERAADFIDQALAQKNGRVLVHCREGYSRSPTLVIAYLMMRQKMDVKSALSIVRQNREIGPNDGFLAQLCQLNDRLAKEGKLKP
For `CCCCn1c(N)c(N(CCOC)C(=O)c2cc(S(=O)(=O)N3CCCCC3)ccc2Cl)c(=O)[nH]c1=O`, the inhibition was -7.9% (inactive).
With `CCN(CC)CCNC(=O)Cn1cnc2sc(C)c(S(=O)(=O)N3CC(C)CC(C)C3)c2c1=O` (stereo not drawn) the inhibition was -8.4% (inactive).
`O=[N+]([O-])c1cccc2c([As](=O)(O)O)cccc12` was tested, and the inhibition was 0.9% (inactive).
`O=c1cc(-c2ccc([N+](=O)[O-])cc2)nc2cc(-c3ccc(Cl)cc3)[nH]n12` was tested, and the inhibition was 97.6% (active).
For `COc1ccc(CCN(C)CC(O)COc2ccc(C(C)=O)cc2OC)cc1OC` (stereo not drawn), the inhibition was -11.9% (inactive).
In the case of `CCOc1ccc(CNC(=O)c2cccc(NC(=O)C3=C(C)OCCS3)c2)cc1`, the inhibition is reported as 5.4% (inactive).
In the case of `Cc1cc(=O)oc2c3c(cc(OCC(=O)NCC(=O)N[C@H](C(=O)O)C(C)C)c12)OC(C)(C)CC3`, the inhibition is reported as 9.6% (inactive).
With `C/C(=N\NC(=O)C(=O)Nc1ccc(C)c(Cl)c1)c1ccncc1` the inhibition was 91.6% (active).
`Cc1ccc2nc(/C(C#N)=C/c3ccc(-c4cccc([N+](=O)[O-])c4)o3)[nH]c2c1` was tested, and the inhibition was 96.4% (active).
`CC1CCCCN1CCCNC(=O)CCCN1C(=O)c2cccnc2Sc2ccccc21` (stereo not drawn) was tested, and the inhibition was -12.7% (inactive).
In the case of `CCN1CCN(CC(=O)Nc2nc3ccc(C)cc3s2)CC1`, the inhibition is reported as -5.5% (inactive).
For `CSc1ncc(C(=O)Nc2ccccc2C)c(C)n1`, the inhibition was 6.2% (inactive).
For `COc1ccc(C(CC(=O)Nc2ncccc2C)N2Cc3ccccc3C2=O)cc1` (stereo not drawn), the inhibition was -9.5% (inactive).
With `O=C(O)CC1OCC=C2CN3CCC45c6ccccc6NC4C1C2CC35` (stereo not drawn) the inhibition was -2.6% (inactive).
In the case of `Cc1cc2nc(/C=C/c3nc4cc(C)c(C)cc4[nH]3)[nH]c2cc1C`, the inhibition is reported as 82.4% (active).
In the case of `COc1ccc(-n2nc(C(=O)NCC3CCCO3)c3ccccc3c2=O)cc1` (stereo not drawn), the inhibition is reported as -4% (inactive).
`CS(=O)(=O)/C(C#N)=C/c1cccn1S(=O)(=O)c1ccccc1` was tested, and the inhibition was -10.1% (inactive).
For `CN(C)CCNC(=O)c1cccc(S(=O)(=O)Nc2ccc(F)cc2)c1`, the inhibition was -5.8% (inactive).
For `OCCC1CN(Cc2ccc(F)cc2)CCN1CCc1ccccc1` (stereo not drawn), the inhibition was -5.4% (inactive).
For `N#Cc1c(N2CCCC(O)C2)nc(N)c2c(N)nc3c(c12)CC(=O)N3C12CC3CC(CC(C3)C1)C2` (stereo not drawn), the inhibition was -7.9% (inactive).
`CCC(C)NC(=O)c1ccc(CSCc2ccc(Cl)cc2)o1` (stereo not drawn) was tested, and the inhibition was -3.4% (inactive).
With `Oc1cccc2ccc(/C=C/c3ccccc3Cl)nc12` the inhibition was -3.4% (inactive).
With `CCc1cc(=O)oc2c(C)c(OCC(=O)NCCCN3CCOCC3)ccc12` the inhibition was 3.5% (inactive).
`CC1CCCCN1CCCNC(=O)CN1C(=O)c2cccnc2Oc2ccc(Cl)cc21` (stereo not drawn) was tested, and the inhibition was -4.5% (inactive).
For `COc1ccccc1CN1CC(C(=O)NCc2ccc(C)c(F)c2)CCC1=O` (stereo not drawn), the inhibition was -6.8% (inactive).
In the case of `O=C(Cn1ccnc1)c1ccc(Cl)cc1`, the inhibition is reported as 14.8% (inactive).
With `CC1(C)CC(NS(=O)(=O)c2ccc(C(C)(C)C)cc2)CC(C)(C)N1` the inhibition was 6.7% (inactive).
With `N#Cc1c(N2CCCC2)nc(N)c2c(N)nc(N3CCCC3)cc12` the inhibition was 78.3% (active).
With `CCOc1ccccc1NC(=O)c1cc(-c2ccncc2)nc2c(Cl)cccc12` the inhibition was 34.3% (inactive).
For `CC1CCCCN1C(=O)CCC(=O)Nc1nnc(C2CCCCC2)s1` (stereo not drawn), the inhibition was -7.6% (inactive).
In the case of `CC(Oc1ccc2ccc(=O)oc2c1)C(=O)NC1CC(C)(C)NC(C)(C)C1` (stereo not drawn), the inhibition is reported as -2.5% (inactive).
With `COc1cccc(CNCCc2ccc3c(c2)OCO3)c1OC` the inhibition was 26.4% (inactive).
For `CCOc1ccccc1NC(=O)C1CCN(C(=O)c2cccs2)CC1`, the inhibition was -20.3% (inactive).
In the case of `O=C(CC12CC3CC(CC(C3)C1)C2)NCc1ccc(F)cc1`, the inhibition is reported as -9.3% (inactive).
For `CC(C)c1nn2c(=O)cc(COc3cccc(NC(=O)c4ccco4)c3)nc2s1`, the inhibition was 10.3% (inactive).
For `Cc1cccc(NC(=O)COc2ccc(/C=C\c3[nH]c(=O)[nH]c(=O)c3[N+](=O)[O-])cc2)c1`, the inhibition was 98.7% (active).
With `S=C(c1ccc(OCc2ccccc2)cc1)N1CCCC1` the inhibition was 7.3% (inactive).
For `CCOC(=O)c1ccc(N/N=C/c2cc(Br)cc([N+](=O)[O-])c2O)cc1`, the inhibition was 27.8% (inactive).
`CN(C(=O)COC(=O)c1cc(F)c(F)cc1Cl)c1ccccc1` was tested, and the inhibition was -7.5% (inactive).
With `CCc1nnc(NC(=O)COc2ccc3c(c2)OCO3)s1` the inhibition was 5.7% (inactive).
In the case of `COc1ccc(S(=O)(=O)N2CCCC(C(=O)NCC3CCCO3)C2)cc1C` (stereo not drawn), the inhibition is reported as -4.1% (inactive).
`Cc1ccc(-n2ncc3c2CCCC3NC(=O)CCc2cnccn2)cc1C` (stereo not drawn) was tested, and the inhibition was -2.7% (inactive).
`CN1CCN(c2nc(-c3ccccc3Cl)nc3ccccc23)CC1` was tested, and the inhibition was 5.7% (inactive).
With `Cc1ccc(S(=O)(=O)N(C)C)cc1NC(=S)N(C)C1CCN(C)CC1` the inhibition was -3.6% (inactive).
In the case of `Cn1c2ccccc2c(=O)c2c(=O)n(C3CCCCCC3)c(C3CCCCC3)nc21`, the inhibition is reported as 95.7% (active).
For `COc1ccc(Nc2ccc([N+](=O)[O-])cn2)cc1`, the inhibition was -0.2% (inactive).
With `Cc1ccc(C)c(Nc2ccc3nonc3c2[N+](=O)[O-])c1` the inhibition was -8.6% (inactive).
`O=C(O)Cn1nc2c3c(cccc3c1=O)-c1ccccc1-2` was tested, and the inhibition was -3.4% (inactive).
With `CSCCNC(=O)c1ccc2nc(Cc3ccccc3F)oc2c1` the inhibition was -8.6% (inactive).
With `CCCCN(CCCC)CCNC(=O)CN1C(=O)COc2ccc(S(=O)(=O)N3CCOCC3)cc21` the inhibition was -18% (inactive).
In the case of `COc1ccc(/C=N/N=C2/NC(=O)C(CC(=O)O)S2)cc1OCc1ccc(Cl)cc1Cl` (stereo not drawn), the inhibition is reported as 95.9% (active).
`Cc1cccc(CSc2[nH]c(=O)ncc2C)c1` was tested, and the inhibition was 1% (inactive).
With `COc1ccc(/C=C2\SC(=S)N(CCC(=O)Nc3cccc(C(=O)O)c3)C2=O)cc1` the inhibition was 86.4% (active).
`CCN(Cc1ccc(NC(C)=O)cc1)CC1CCCN(CCc2cccc(F)c2)C1` (stereo not drawn) was tested, and the inhibition was 6.3% (inactive).
In the case of `C/C(=N\NC(=O)CNC(=O)c1cccc(F)c1)c1ccc2ccccc2c1`, the inhibition is reported as 1.1% (inactive).
With `N#C/C(=C\c1ccc(OCc2ccc(Br)cc2)cc1)C(=O)Nc1cccc(C(=O)O)c1` the inhibition was 87.5% (active).
`O=C(O)c1ccc(Nc2nc(-c3ccc([N+](=O)[O-])cc3)nc3ccccc23)cc1` was tested, and the inhibition was 97.6% (active).
With `CS(=O)(=O)NN1C(=O)c2ccccc2NC1c1ccccc1F` (stereo not drawn) the inhibition was -7.9% (inactive).
In the case of `CNC1(C(N)=O)CCNCC1`, the inhibition is reported as -8.1% (inactive).
In the case of `COc1cccc(-c2nc(CS(=O)(=O)CC(=O)N3CCCCC3)c(C)o2)c1`, the inhibition is reported as -1% (inactive).
`O=C(CCNC(=O)N1CC(=O)Nc2ccccc21)Nc1cccc(Cl)c1` was tested, and the inhibition was 2% (inactive).
With `Cc1oc(-c2ccc(Cl)cc2)nc1CS(=O)CC(=O)NCCN1CCCCCC1` (stereo not drawn) the inhibition was -27.9% (inactive).
For `COc1ccccc1Nc1nn2c(=O)c3ccc(C(=O)NCc4cccnc4)cc3nc2s1`, the inhibition was 97.1% (active).
With `CCC(=O)Nc1c(-c2ccc(Cl)cc2)c(=O)c2ccccc2n1C` the inhibition was -1.5% (inactive).
`CC(=O)c1ccc(S(=O)(=O)Nc2ccc(N3CCOCC3)cc2)cc1` was tested, and the inhibition was -2% (inactive).
With `COc1ccc(Nc2nccc(-c3ccc(C#N)cc3)n2)cc1` the inhibition was -0.6% (inactive).
In the case of `CC1=C(C(=O)OCc2ccccc2)C(c2ccc([N+](=O)[O-])cc2)NC(=O)N1C` (stereo not drawn), the inhibition is reported as 2.8% (inactive).
For `O=C(CCC1CCN(Cc2ccc(Cl)cc2)CC1)NC1CC1`, the inhibition was -8.1% (inactive).
`CCC(=O)N1CCc2cc(S(=O)(=O)NCCc3ccc(S(N)(=O)=O)cc3)ccc21` was tested, and the inhibition was 0.3% (inactive).
`CC(C)(C)NC(=S)N1CCC(C(=O)c2ccc(F)cc2)CC1` was tested, and the inhibition was -7.6% (inactive).
With `COCCNC(=O)Cn1nc(-c2ccc(C)cc2)c2ccccc2c1=O` the inhibition was 2.6% (inactive).
In the case of `CC(NC(=O)COc1ccc(/C=N/NC(=O)CO)cc1)c1ccccc1` (stereo not drawn), the inhibition is reported as 1.2% (inactive).
In the case of `COc1ccc(/C=N/NC(=O)c2[nH]c3ccc(C)cc3c2-c2ccccc2)c(C(=O)O)c1OC`, the inhibition is reported as 6.7% (inactive).
`Cn1c(=O)oc2cc(S(=O)(=O)N3CCCC(C(=O)NCc4ccc5c(c4)OCO5)C3)ccc21` (stereo not drawn) was tested, and the inhibition was 9.1% (inactive).
For `CCCc1c(C(=O)N/N=C(\C)CCc2ccccc2)nnn1-c1nonc1N`, the inhibition was 1.7% (inactive).
In the case of `O=C(Nc1cccc(F)c1)c1ccc2ncsc2c1`, the inhibition is reported as -14.9% (inactive).
For `COc1ccccc1-c1cc(C(=O)Nc2cccnc2Cl)no1`, the inhibition was 12.2% (inactive).
`CCCCCCC(=O)Nc1nc(C)c(-c2csc(Nc3cc(OC)ccc3OC)n2)s1` was tested, and the inhibition was 11.7% (inactive).
For `Cc1ccc2cc(CN(CC3CCCO3)C(=O)c3cccs3)c(=O)[nH]c2c1` (stereo not drawn), the inhibition was -11.2% (inactive).
For `CCCn1c(C(O)c2ccc(OC)c(OC)c2)nc2ccccc21` (stereo not drawn), the inhibition was 7% (inactive).
With `Cc1ccc(NC(=O)CN2C(=O)S/C(=C\c3ccc(-c4cccc(C(=O)O)c4C)o3)C2=O)cc1C` the inhibition was 84.7% (active).
For `COc1ccc(CCC(=O)NCCc2cnc[nH]2)cc1`, the inhibition was -0.5% (inactive).
In the case of `CCc1ccc(/C=C/c2c([N+](=O)[O-])c(=O)n(C)c(=O)n2C)cc1`, the inhibition is reported as 3.6% (inactive).
`CCOC(=O)c1c(C)[nH]c(C)c1S(=O)(=O)NC1CCN(C(=O)OCC)CC1` was tested, and the inhibition was -2% (inactive).
`Fc1cc(F)nc(NCc2ccccc2)n1` was tested, and the inhibition was 8.1% (inactive).
For `O=C(Nc1cccc2cccnc12)c1cccc(Cl)c1`, the inhibition was 2.2% (inactive).
For `Cc1cc(=O)oc2cc(OC(C)C(=O)NCCc3ccc(S(N)(=O)=O)cc3)ccc12` (stereo not drawn), the inhibition was -4.7% (inactive).
`Oc1ccc(N2CCN(Cc3nc4ccccc4[nH]3)CC2)cc1` was tested, and the inhibition was -15.2% (inactive).
With `COc1ccc(C2=NN(C(=O)CCCC(=O)O)C(c3cn(-c4ccccc4)nc3-c3ccccc3)C2)cc1` (stereo not drawn) the inhibition was 91.6% (active).
For `Cc1ccc(NC(=O)C2CCN(S(=O)(=O)c3ccc4c(c3)NC(=O)CO4)CC2)cc1`, the inhibition was -0.8% (inactive).
With `COc1ccc(NC2CCCN(C(=O)CCN3CCOCC3)C2)cc1` (stereo not drawn) the inhibition was 2.8% (inactive).
`COc1ccc(Cl)cc1NCCC(O)c1ccc(F)cc1` (stereo not drawn) was tested, and the inhibition was -9.5% (inactive).
For `COc1ccccc1-c1nc2c3ccccc3nc(=S)n2[nH]1`, the inhibition was 7.9% (inactive).
